What all share (test): yeast three-hybrid, YBZ-1, SC-Leu-His + 0.5 mM 3-AT, 4 days
What all share (settings): tags: N-Gal4 AD-HA kept; label: inside an RPR1-promoter hybrid RNA with tandem MS2 sites; ssRNA

One assay has as its target PUM1 PUF domain R4-SMV (Homo sapiens, UniProt Q14671 828-1176, N971S;H972M;Q975V). Put shortly:
(§1)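 A centromeric plasmid in strain YBZ-1 co-expressed Pumilio-1 PUF domain libraries, randomized at the three base-contacting residues of each repeat, with matching RNA elements; the strain carries a LexA–MS2 coat fusion and a HIS3 reporter. After four days on SC-Leu (input) or SC-Leu-His + 0.5 mM 3-AT (selection), the repeat regions were PCR-amplified and Illumina-sequenced. The interaction score is the log change in variant frequency from input to selection, using log2 and a pseudocount of 1 where absent.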

The target in a further assay is PUM1 PUF domain R5-FRQ (Homo sapiens, UniProt Q14671 828-1176, C1007F). The essentials: as §1
A further assay concerns the target PUM1 PUF domain R1-RQN (Homo sapiens, UniProt Q14671 828-1176, S863R;R864Q;Q867N). Put shortly: as §1
The target in a further assay is PUM1 PUF domain R3-TFL (Homo sapiens, UniProt Q14671 828-1176, C935T;R936F;Q939L). The essentials: as §1
A further assay has as its target PUM1 PUF domain R3-PWV (Homo sapiens, UniProt Q14671 828-1176, C935P;R936W;Q939V). The essentials:
as §1

A further assay concerns the target PUM1 PUF domain R3-SNP (Homo sapiens, UniProt Q14671 828-1176, C935S;R936N;Q939P). Put shortly:
as §1

A further assay addresses PUM1 PUF domain R5-SRI (Homo sapiens, UniProt Q14671 828-1176, C1007S;Q1011I). The essentials:
as §1

A further assay addresses T1, PUM1 PUF domain R6-SFA (Homo sapiens, UniProt Q14671 828-1176, N1043S;Y1044F;Q1047A).
T1 sequence: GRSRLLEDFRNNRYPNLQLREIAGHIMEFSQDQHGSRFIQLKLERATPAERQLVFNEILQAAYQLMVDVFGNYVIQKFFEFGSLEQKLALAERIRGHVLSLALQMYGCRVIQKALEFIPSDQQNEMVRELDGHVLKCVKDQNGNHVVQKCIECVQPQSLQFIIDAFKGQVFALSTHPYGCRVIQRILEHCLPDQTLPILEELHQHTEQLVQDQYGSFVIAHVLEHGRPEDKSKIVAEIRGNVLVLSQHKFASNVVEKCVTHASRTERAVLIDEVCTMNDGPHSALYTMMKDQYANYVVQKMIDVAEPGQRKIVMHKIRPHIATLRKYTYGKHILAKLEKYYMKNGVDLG
Put shortly:
as §1

The next assay concerns the target PUM1 PUF domain R3-ARL (Homo sapiens, UniProt Q14671 828-1176, C935A;Q939L). Put shortly: as §1
In the next assay the target is PUM1 PUF domain R8-CHR (Homo sapiens, UniProt Q14671 828-1176, N1122C;Y1123H;Q1126R). Put shortly:
as §1

Chain of PUM1 PUF domain R4-SMV (Q14671 828-1176 N971S/H972M/Q975V): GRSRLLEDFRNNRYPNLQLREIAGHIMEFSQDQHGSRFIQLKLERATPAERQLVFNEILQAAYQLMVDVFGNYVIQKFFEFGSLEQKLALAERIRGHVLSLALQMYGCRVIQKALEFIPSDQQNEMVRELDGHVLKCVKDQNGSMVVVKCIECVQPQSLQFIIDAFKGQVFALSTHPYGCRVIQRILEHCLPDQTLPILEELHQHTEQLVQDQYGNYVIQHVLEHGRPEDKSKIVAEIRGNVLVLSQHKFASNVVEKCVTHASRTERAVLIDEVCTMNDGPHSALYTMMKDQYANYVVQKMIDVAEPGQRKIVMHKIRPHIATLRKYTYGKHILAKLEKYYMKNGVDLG

For the sequence “GGCUAGAACUAGUGGAUCCCCCGGCGCCCGGCGGCUCGAGCCCGGGUAAGUGUAUAUAGUCUGCAUGCCGCCGGGCGCCAUGCCUGCAGGUCGACUCUAGAAAACAUG”, in the assay with PUM1 PUF domain R4-SMV, the binding signal was 2.15 log2 enrichment (interaction score).
In the case of “GGCUAGAACUAGUGGAUCCCCCGGCGCCCGGCGGCUCGAGCCCGGGUAAGUGUCAAUAGUCUGCAUGCCGCCGGGCGCCAUGCCUGCAGGUCGACUCUAGAAAACAUG”, the binding signal in the assay with PUM1 PUF domain R5-FRQ is 2.71 log2 enrichment (interaction score).
“GGCUAGAACUAGUGGAUCCCCCGGCGCCCGGCGGCUCGAGCCCGGGUAAGUGUAAAUCGUCUGCAUGCCGCCGGGCGCCAUGCCUGCAGGUCGACUCUAGAAAACAUG”: the binding signal with PUM1 PUF domain R1-RQN is 4.56 log2 enrichment (interaction score).
For the sequence “GGCUAGAACUAGUGGAUCCCCCGGCGCCCGGCGGCUCGAGCCCGGGUAAGUGUAAAUAGUCUGCAUGCCGCCGGGCGCCAUGCCUGCAGGUCGACUCUAGAAAACAUG”, the binding signal with PUM1 PUF domain R3-TFL is 2.81 log2 enrichment (interaction score); with PUM1 PUF domain R3-PWV, 3.63 log2 enrichment (interaction score); in the assay with PUM1 PUF domain R3-SNP, 2.72 log2 enrichment (interaction score); with PUM1 PUF domain R5-SRI, 2.73 log2 enrichment (interaction score); with PUM1 PUF domain R6-SFA, 3.38 log2 enrichment (interaction score); with PUM1 PUF domain R3-ARL, 3.6 log2 enrichment (interaction score). In addition, the figures for the binding signal with PUM1 PUF domain R8-CHR and with PUM1 PUF domain R4-SMV were 2.18 log2 enrichment (interaction score) and 3.8 log2 enrichment (interaction score), respectively.
As for “GGCUAGAACUAGUGGAUCCCCCGGCGCCCGGCGGCUCGAGCCCGGGUAAGUGUAAUUAGUCUGCAUGCCGCCGGGCGCCAUGCCUGCAGGUCGACUCUAGAAAACAUG”, the binding signal with PUM1 PUF domain R3-ARL was 1.22 log2 enrichment (interaction score).

(Values after PMC8384837, “Expanding the binding specificity for RNA recognition by a PUF domain”.)
